CYP2C19 act: increases human CYP2C19 enzyme activity. 96,000 tested, under 10 active. activation factor at 5 µM. recombinant CYP2C19, luciferin-H EGE luminescence; stronger effect = higher value; 0 = fully inhibited enzyme, 1 = untreated enzyme. P33261;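 active = activation factor of at least 2 at 5 µM in the primary screen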
Target sequence (P33261 whole entry, looked up): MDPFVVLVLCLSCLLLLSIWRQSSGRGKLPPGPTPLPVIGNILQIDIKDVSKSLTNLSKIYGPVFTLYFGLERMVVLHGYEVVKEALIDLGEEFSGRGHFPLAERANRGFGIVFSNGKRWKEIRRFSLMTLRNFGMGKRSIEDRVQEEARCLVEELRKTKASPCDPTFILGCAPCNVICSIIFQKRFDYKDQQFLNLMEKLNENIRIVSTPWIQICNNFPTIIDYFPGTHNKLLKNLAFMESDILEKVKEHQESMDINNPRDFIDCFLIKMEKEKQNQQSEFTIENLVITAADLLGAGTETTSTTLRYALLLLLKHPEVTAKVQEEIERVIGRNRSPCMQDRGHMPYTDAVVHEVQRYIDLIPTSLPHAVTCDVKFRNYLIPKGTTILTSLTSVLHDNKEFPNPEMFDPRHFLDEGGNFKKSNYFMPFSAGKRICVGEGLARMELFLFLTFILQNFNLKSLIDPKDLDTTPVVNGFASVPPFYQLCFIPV
CYP2C9 act: increases human cytochrome P450 2C9 activity; P11712; recombinant CYP2C9, luciferin-H conversion, luminescence; stronger effect = higher value; factor 1 = untreated enzyme, 0 = blocked; activation factor at 5 µM; hit rate 1.4% among 96,000;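 active = activation factor of 2 or more for CYP2C9 at a 5 µM dose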
Pyk2 oligo antag: blocks oligomerization of human Pyk2 in cells | hit rate 0.83% among 99,000 | AID 1347419 | Q293 cells, Pyk2 FERM NanoBiT luminescence; stronger effect = lower value | z-score (the deposit names both 25 µM and 10 µM) | Q14289;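 active = Z-score of -3 or lower, scaled per plate to the spread of control and sample wells; inactive = z-score above -3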;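 note: negative z-score means lost luminescence so less FERM oligomerization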
CYP2C19 inh: inhibitors of human CYP2C19; P33261; CYP2C19 Supersomes, luciferin-H EGE luminescence, 30 min; inhibition, % at 5 µM; hit rate 21% among 96,000;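 active = CYP2C19 inhibition above a set limit at 5 µM in the primary screen, cut at about 50% in these data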
CYP2C9 inh: blocks human cytochrome P450 2C9; CYP2C9 Supersomes, luciferin-H conversion, luminescence; hit rate 20% among 96,000; AID 777; P11712; inhibition, % at 5 µM;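 active = blocking of liver enzyme CYP2C9 beyond about 50% at 5 µM, limit read from the data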
Numbers stand for hits; – = inactive; · = not tested or not shown. Only some compounds are listed: those with a hit (about 28% of all), similar ones and a draw of the others.

SMILES | CYP2C19 act | CYP2C9 act | Pyk2 oligo antag | CYP2C19 inh | CYP2C9 inh
O=C(CN1CCN(CCC(=O)Nc2ccccc2F)CC1)Nc1ccc(F)cc1 | – | – | – | – | 63.7
CCCCOc1ccc(/C=C2/Sc3ccccc3C2=O)cc1 | – | – | – | – | –
O=C(O)CCNS(=O)(=O)c1ccccc1 | – | – | – | – | –
O=C(Nc1ccccc1C(=O)O)c1ccc(NC(=O)c2ccc(Br)o2)cc1 | – | – | – | – | 78
COc1ccc(S(=O)(=O)Nc2ccc(N3CCOCC3)cc2)cc1Br | – | – | – | 100 | 96
CCOc1cc(C(=S)N2CCCCC2)ccc1OS(=O)(=O)c1ccc(Br)cc1 | – | – | – | 56 | 69
CCCn1nc2cc(C(=O)NCCc3ccc(C)cc3)ccc2c1OCC | – | – | · | – | –
CCN(CC)S(=O)(=O)c1cccc(-c2nnc(SCc3nnc(-c4ccccc4)o3)n2C)c1 | – | – | – | 88.0 | 54.8
COC(=O)C1=C(C)N(Cc2ccc(C)cc2)C(=O)C1 | – | – | – | – | –
CC(C)C(=O)Nc1ccccc1N1CCN(C(=O)c2ccccc2)CC1 | – | – | – | 67.5 | 63.2
c1coc(-c2nc3c([nH]2)CCc2nonc2-3)c1 | – | – | – | – | –
CCn1ncc(C2=NOC(C(=O)Nc3cccc(C(C)=O)c3)C2)c1C (stereo not drawn) | – | – | – | – | –
CCOc1ccccc1-c1nc(-c2cc3ccccc3nc2OC)no1 | – | – | – | – | –
Cc1ccc(C(=O)Nc2ccccc2OC(F)F)cc1 | – | – | – | – | –
Cc1cc(N=Cc2c(O)n(-c3ccc4c(c3)OCO4)c(=O)c3ccccc23)ccn1 | – | – | – | 55 | 60
COc1ccc(OCc2nnc(SC(C)C(=O)Nc3nccs3)n2-c2ccccc2)cc1 (stereo not drawn) | – | – | – | – | 60.1
CCCOc1ccc(N2C(=O)CC(NCc3cccs3)C2=O)cc1 (stereo not drawn) | · | · | – | · | ·
O=C(O)CCn1[nH]c(=O)ccc1=O | · | · | – | · | ·
CCOc1ccc(-c2noc(=O)[nH]2)cc1 | – | – | – | – | –
Cc1ccc(-c2nn(-c3ccccc3)cc2/C=N/NS(=O)(=O)c2ccccc2)cc1 | – | – | – | – | 66
c1ccc(CNc2ncnc3c2oc2ccccc23)nc1 | – | – | – | – | –
O=C(CCN1C(=O)c2ccccc2C1=O)Nn1cnnc1 | – | – | – | – | 90
COc1ccc(-c2csc(N(CCc3ccc(OC)c(OC)c3)C(=O)COc3ccccc3)n2)cc1 | – | – | – | – | 68
Clc1cccc(-c2ccc(/C=N/n3cnnc3)o2)c1Cl | · | · | – | · | ·
CCOC(=O)C1=NNC(C(=O)c2ccc(OC)cc2)C1c1ccccc1 (stereo not drawn) | – | – | – | – | 52.2
SMILES | CYP2C19 act | CYP2C9 act | Pyk2 oligo antag | CYP2C19 inh | CYP2C9 inh
O=C(CN1CCN(C(=O)c2ccco2)CC1)Nc1cc(Cl)ccc1Cl | – | – | – | – | –
CCOc1ccc(N2C(=O)CC(NCCc3ccncc3)C2=O)cc1 (stereo not drawn) | – | – | – | 52 | –
CCOC(=O)C(Cc1ccccc1)C(=O)Nc1nccs1 (stereo not drawn) | – | – | – | – | –
O=C(NCC1CC1)c1ccc(Nc2nc3ccc(Br)cc3[nH]2)cc1 | – | – | · | – | 69
O=C(CCS(=O)(=O)c1ccc(Cl)cc1)OCC(=O)N1CCCCC1 | – | – | – | – | –
CC12C=CC3(CN(Cc4ccccc4)C(=O)C3C1C(=O)NC1CC1)O2 (stereo not drawn) | – | – | – | – | –
CC(C)NC(=O)NC(=O)CSc1nnc(COc2ccccc2Cl)o1 | – | – | – | – | –
O=C(CSc1ncnc2c1oc1ccccc12)Nc1cccc(F)c1 | – | – | – | 60.5 | 76.1
C=CCn1c(SCc2cccc3ccccc23)nnc1-c1cccnc1 | – | – | – | 89 | –
Cc1cc(C)nc(N2CCC(C(=O)N3CCN(c4cc(Cl)ccc4C)CC3)CC2)n1 | – | – | – | – | 51
O=c1oc2cc(O)ccc2c2c1CCCC2 | – | 2.6 | – | – | –
COCCn1c(C)cc(C(=O)COC(=O)c2ccc(NC(=O)CC#N)cc2)c1C | – | – | – | – | –
Cc1nnc(SC(C)C(=O)Nc2ccc(Cl)cn2)n1Cc1ccccc1 (stereo not drawn) | – | – | – | – | –
COc1ccc(NC(=O)Nc2ccccc2OC)cc1 | – | – | – | 87.0 | –
Cc1cc2c(cc1C)N(C(=O)CSC1=NCCS1)C(C)(C)c1ssc(=S)c1-2 | – | – | – | 78 | 70
C#CCOC(=O)Nc1cccn(Cc2c(Cl)cccc2Cl)c1=O | – | 2 | – | 65.2 | –
Cc1cc(C)n(C(=O)CNC(=O)c2ccc3c(c2)OCCO3)n1 | – | – | – | – | –
COc1ccc(NC(=O)COC(=O)c2c3c(nc4ccccc24)CCCC3)cc1 | – | – | -4.5 | – | –
CCOc1ccc(Nc2cc(=O)n(C)c(=O)n2C)cc1 | – | – | – | – | –
CCOc1cc(C2/C(=C(/O)c3ccc(OC(C)C)cc3)C(=O)C(=O)N2CCCOC)ccc1O (stereo not drawn) | – | – | – | – | –
CC1CN(c2oc(-c3ccco3)nc2S(=O)(=O)c2ccccc2)CC(C)O1 (stereo not drawn) | – | – | – | – | –
CC1(C)NC(=O)N(CC(O)COc2cccc(F)c2)C1=O (stereo not drawn) | – | – | · | 69 | –
S=C(Nc1ccccc1)N1CCCCCC1 | – | – | – | – | –
COc1ccccc1NC(=O)N1CCN(c2ncccn2)CC1 | – | 2.4 | – | – | –
COc1ccc(NC(=O)c2ccccc2F)cc1Cl | – | – | – | – | –
SMILES | CYP2C19 act | CYP2C9 act | Pyk2 oligo antag | CYP2C19 inh | CYP2C9 inh
CCc1cc2c(=O)n(-c3ccc(Br)cc3)cnc2s1 | – | – | – | – | –
COc1ccc(C2NC(=O)c3ccccc3N2)cc1OC (stereo not drawn) | – | – | – | – | –
COc1ccccc1-c1noc(CCC(=O)Nc2ccccc2Cl)n1 | – | – | – | 78.8 | –
CCN(CC)C(=O)Oc1ccccc1NC(C)=O | – | – | – | – | –
COc1ccc2[nH]c(C)c(CN3CCCCC3)c(=O)c2c1 | – | – | – | – | –
COc1cc(-c2nnc(COC(=O)CSc3cc(C)c4ccccc4n3)o2)cc(OC)c1OC | – | – | – | – | –
CSC1=C(C#N)C(c2ccccc2C)C(C#N)=C(N)N1 (stereo not drawn) | – | – | – | 86 | 99
COc1ccccc1-c1nc(-c2ccncc2)no1 | – | – | – | 89 | –
CCOC(=O)c1cnc(SCc2nc(N)nc(Nc3ccccc3OC)n2)nc1N | – | – | · | – | 59.7
CCn1c(CNc2nc(-c3ccccc3)cs2)nnc1SCC(=O)NCc1ccccc1 | · | · | – | · | ·
O=C(CSc1ncnc2c1oc1ccccc12)Nc1ccc2c(c1)OCCO2 | · | · | – | · | ·
COc1ccccc1NC(=O)NC1(C(=O)N2CCC(O)CC2)CCCCC1 | – | – | – | – | –
O=C(CSc1nnc(-c2ccccn2)n1-c1ccc(Cl)cc1)Nc1ccc2c(c1)OCO2 | – | – | – | – | –
COc1cc2c(cc1NC(=O)COC(=O)Cn1cnc3ccccc31)oc1ccccc12 | – | – | – | – | 61

Bioassay records deposited in PubChem BioAssay by Sanford-Burnham Center for Chemical Genomics.
